Where “and” joins values, the source holds several entries; their conditions need not be identical. Equal entries are not always repeated. About 2,000 (36%) of roughly 5,500 compounds were called active. Roughly 18% stayed inconclusive and do not appear here. Rule as the data show it: active = normalized growth mostly below about 0.91 (no sharp cut-off); inconclusive = no clear call, values can overlap the other calls; inactive = mostly above about 0.92. The list shows a part of the results.
Test: chemical genetic growth profiling, strain panel (AID 1159580);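 also: tested at 20 µM; growth read once vehicle control cultures reached saturation at 30 °C; 1 = growth at the plate median or of vehicle wells; lower values mean less growth of the strain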
Conditions: S. cerevisiae deletion strains, growth OD

Measured: normalized growth

O=C(O)CCC(=O)c1ccc(-c2ccccc2)cc1
0.994 (inactive) and 0.66 (active): locus YHR030C, strain SLT2, stronger effect = lower value
0.971 (inactive) and 0.676 (active): locus YJL095W, strain BCK1, stronger effect = lower value
inactive: locus YAL013W, strain DEP1, stronger effect = lower value 0.985 | locus YAL021C, strain ccr4, stronger effect = lower value 1.01 | locus YAL026C, strain drs2, stronger effect = lower value 0.976 | locus YAL030W, strain snc1, stronger effect = lower value 0.991 | locus YBL061C, strain skt5, stronger effect = lower value 0.989 | locus YBR009C, strain hhf1, stronger effect = lower value 0.998 | locus YBR021W, strain FUR4, stronger effect = lower value 0.964 | locus YBR023C, strain chs3, stronger effect = lower value 0.983 | locus YBR171W, strain sec66, stronger effect = lower value 0.983 | locus YBR229C, strain ROT2, stronger effect = lower value 0.986 | locus YBR231C, strain swc5, stronger effect = lower value 0.981 | locus YBR279W, strain paf1, stronger effect = lower value 0.975 | locus YCL011C, strain gbp2, stronger effect = lower value 1 | locus YCL016C, strain dcc1, stronger effect = lower value 0.999 | locus YCL029C, strain bik1, stronger effect = lower value 0.934 | locus YCL069W, strain vba3, stronger effect = lower value 0.983 | locus YCR088W, strain abp1, stronger effect = lower value 1.01 | locus YDL005C, strain med2, stronger effect = lower value 0.991 | locus YDL035C, strain GPR1, stronger effect = lower value 0.989 | locus YDL040C, strain nat1, stronger effect = lower value 0.986 | locus YDL074C, strain BRE1, stronger effect = lower value 0.957 | locus YDL101C, strain DUN1, stronger effect = lower value 0.959 | locus YDL134C, strain PPH21, stronger effect = lower value 0.972 | locus YDL185W, strain tfp1, stronger effect = lower value 0.962 | locus YDL192W, strain arf1, stronger effect = lower value 0.971 | locus YDR001C, strain nth1, stronger effect = lower value 0.982 | locus YDR069C, strain doa4, stronger effect = lower value 0.986 | locus YDR101C, strain arx1, stronger effect = lower value 0.964 | locus YDR150W, strain NUM1, stronger effect = lower value 0.99 | locus YDR159W, strain sac3, stronger effect = lower value 1.02 | locus YDR162C, strain NBP2, stronger effect = lower value 0.986 | locus YDR195W, strain ref2 0.929 | locus YDR297W, strain sur2, stronger effect = lower value 0.99 | locus YDR318W, strain mcm21, stronger effect = lower value 0.963 | locus YDR334W, strain swr1, stronger effect = lower value 0.977 | locus YDR335W, strain msn5, stronger effect = lower value 0.953 | locus YDR388W, stronger effect = lower value 0.958 | locus YDR392W, strain spt3, stronger effect = lower value 1.02 | locus YDR502C, strain sam2, stronger effect = lower value 0.987 | locus YEL003W, strain gim4, stronger effect = lower value 0.954 | locus YEL037C, strain rad23, stronger effect = lower value 0.97 | locus YEL061C, strain CIN8 (second series), stronger effect = lower value 0.978 | locus YEL061C, strain CIN8, stronger effect = lower value 0.998 | locus YER015W, strain faa2, stronger effect = lower value 0.991 | locus YER016W, strain bim1, stronger effect = lower value 0.995 | locus YER110C, stronger effect = lower value 0.973 | locus YER111C, strain swi4, stronger effect = lower value 0.988 | locus YER155C, strain BEM2 (second series), stronger effect = lower value 0.958 | locus YER155C, strain BEM2, stronger effect = lower value 0.986 | locus YER167W, strain BCK2, stronger effect = lower value 0.987 | locus YFR010W, strain ubp6, stronger effect = lower value 0.986 | locus YGL086W, strain mad1, stronger effect = lower value 0.985 | locus YGL167C, strain pmr1, stronger effect = lower value 0.969 | locus YGL173C, strain kem1, stronger effect = lower value 0.965 | locus YGL227W, strain vid30, stronger effect = lower value 1 | locus YGL240W, strain doc1, stronger effect = lower value 0.929 | locus YGL248W, strain PDE1, stronger effect = lower value 0.98 | locus YGL253W, strain hxk2, stronger effect = lower value 0.972 | locus YGR078C, strain PAC10, stronger effect = lower value 0.96 | locus YGR135W, strain pre9, stronger effect = lower value 0.946 | locus YGR229C, strain SMI1, stronger effect = lower value 0.986 | locus YGR252W, strain gcn5, stronger effect = lower value 0.861 | locus YHR013C, strain ard1, stronger effect = lower value 1 | locus YHR027C, strain rpn1, stronger effect = lower value 1 | locus YHR079C, strain IRE1 (second series), stronger effect = lower value 0.947 | locus YHR094C, strain hxt1, stronger effect = lower value 0.984 | locus YHR129C, strain ARP1, stronger effect = lower value 0.988 | locus YHR142W, strain chs7, stronger effect = lower value 0.94 | locus YHR200W, strain rpn10, stronger effect = lower value 0.975 | locus YIL066C, strain RNR3, stronger effect = lower value 0.973 | locus YIL073C, strain SPO22, stronger effect = lower value 0.948 | locus YIL125W, strain kgd1, stronger effect = lower value 0.967 | locus YIR030C, strain dcg1, stronger effect = lower value 0.974 | locus YJL092W, strain hpr5, stronger effect = lower value 0.998 | locus YJL095W, strain BCK1 (second series), stronger effect = lower value 0.997 | locus YJL115W, strain asf1, stronger effect = lower value 0.981 | locus YJL129C, strain trk1, stronger effect = lower value 0.915 | locus YJL134W, strain LCB3, stronger effect = lower value 0.99 | locus YJL154C, strain vps35, stronger effect = lower value 0.996 | locus YJL164C, strain tpk1, stronger effect = lower value 0.996 | locus YJL166W, strain qcr8, stronger effect = lower value 0.976 | locus YJL168C, strain set2, stronger effect = lower value 0.972 | locus YJL187C, strain SWE1 (second series), stronger effect = lower value 0.948 | locus YJR043C, strain POL32, stronger effect = lower value 0.937 | locus YJR075W, strain HOC1, stronger effect = lower value 0.963
active: locus YDR137W, strain rgp1, stronger effect = lower value 0.793 | locus YGL078C, strain dbp3, stronger effect = lower value 0.842 | locus YHR079C, strain IRE1, stronger effect = lower value 0.739 | locus YJR066W, strain TOR1, stronger effect = lower value 0.706

Reference: PubChem BioAssay AID1159580 (chemical genetic matrix, 2015)
